Assay results as given in PubChem BioAssay AID1259418 (Broad Institute, 2018).
Hit rate of the full screen: of about 3,400 compounds, about 840 (25%) were called active. Not shown: some 11% with an inconclusive outcome. A selection follows. Potency and affinity values are given separately. A number with no mark means an inactive call.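 How the source made its calls: active means fitted half-maximal concentration of signal decrease at or below twice the sample's top tested concentration; inconclusive means flat curve between -70 and -30 percent, or poor fit; inactive means flat within 30 percent, signal rise, or potency above limit.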

Test: inhibitors of Toxoplasma growth in IFN-γ-primed HeLa – cell-based, ME49Luc, luciferase, 72 h, dose response (AID 1259418)
Settings: T. gondii ME49Luc in IFN-y HeLa, stronger effect = lower value, -100% = high-dose IFN-γ control wells; at 19.5 µM unless noted

| Compound | max activity |
| --- | --- |
| Cc1cccc(C(=O)N2CCC3(CC2)Nc2ccc(Cl)cc2-n2cccc23)c1 | 5.23% |
| COc1ccc(OC)c(NC(=O)Nc2ccc(-c3nc(-c4ccccc4)co3)cc2)c1 | 13.4% [at 0.68 µM] |
| COc1ccc(-c2nc(Nc3cccc(C(F)(F)F)c3)c3ccccc3n2)cc1 | -7.84% [at 5 µM] |
| N#C[C@@H]1[C@@H](c2ccc(-c3cccnc3)cc2)[C@H](CO)N1C(=O)Nc1ccc(F)cc1 | 48.3% [at 10 µM] |
| CCOc1cccc(-c2noc(-c3nnn(Cc4nc(-c5ccc(C)cc5)oc4C)c3C)n2)c1 | -11.7% [at 0.68 µM] |
| CN1C(=O)CCc2cc(NC(=O)c3cnccn3)ccc21 | 158% [at 10 µM] |
| COc1ccc(-c2nc(Nc3cc(Cl)ccc3OC)c3ccccc3n2)cc1 | 12.5% [at 0.68 µM] |
| Cc1ccc2c(c1)cc(S(=O)(=O)c1ccccc1)c(=O)n2CC(=O)NCC1CCCO1 (stereo unspecified) | -10.7% [at 10 µM] |
| CCOc1ccccc1NC(=O)N1CCN(Cc2nc(-c3ccc(C)cc3)oc2C)CC1 | -15.8% |
| COc1ccc(OC)c(CNc2nc(-c3ccc(Cl)cc3)nc3ccccc23)c1 | 14.3% |
| N#C[C@@H]1[C@@H](c2ccc(-c3cccc(F)c3)cc2)[C@H](CO)N1C(=O)NC1CCCC1 | 20.3% [at 10 µM] |
| N#C[C@H]1[C@@H](c2ccc(-c3cccc(F)c3)cc2)[C@@H](CO)N1C(=O)NC1CCCC1 | 14.8% [at 2.6 µM] |
| Cc1nc(-c2ccc(F)cc2)sc1-c1ccc(SCc2ccccc2)nn1 | 20.5% [at 10 µM] |
| COc1ccc(-c2nc(N3CCN(c4cc(Cl)ccc4C)CC3)c3ccccc3n2)cc1 | 23.2% [at 1.35 µM] |
| Cc1ccccc1-c1nc(CN2CCN(C(=O)NC3CCCCC3)CC2)c(C)o1 | -12% [at 0.35 µM] |
| Cc1cccc(-c2nc(Cn3nnc(-c4nc(-c5ccc(C(F)(F)F)cc5)no4)c3C)c(C)o2)c1 | -7.24% [at 0.16 µM] |
| Cc1ccc(C)c(N2CCN(c3nc(-c4ccc(Cl)cc4)nc4ccccc34)CC2)c1 | 16.9% |
| CC(C)Cc1ccc(S(=O)(=O)N2CCC3(CC2)NCCN=C3NCc2ccc3c(c2)OCO3)cc1 | 12.4% [at 10 µM] |
| O=S(=O)(c1ccc2c(c1)CCCC2)N1CCC2(CC1)NCCN=C2NCc1ccc2c(c1)OCO2 | 10.2% |
| Cc1ccc(S(=O)(=O)N2CCC3(CC2)NCCN=C3NCc2ccc3c(c2)OCO3)c(C)c1 | -18.3% |
| COc1ccccc1NC(=O)COc1nc(C)nc2ccccc12 | 14.7% |
| COc1ccc(S(=O)(=O)N2CCC[C@@H]2C(=O)NCCc2csc(C)n2)cc1OC | 10.7% [at 10 µM] |
| O=C(Cc1ccccc1)N1CCC2(CC1)CC(N1CCCC1)CO2 (stereo unspecified) | 17.6% [at 2.6 µM] |
| CC(C)CCNC(=O)Cn1c(=O)c(S(=O)(=O)c2ccccc2)cc2ccccc21 | -14% [at 0.16 µM] |
| CN1C(=O)CCc2cc(NC(=O)Cc3c(F)cccc3Cl)ccc21 | -7.19% [at 5 µM] |
| CN1C(=O)CCc2cc(NC(=O)C3CC3)ccc21 | -5.59% [at 0.16 µM] |

| Compound | max activity |
| --- | --- |
| COc1cccc(CCC(=O)Nc2ccc3c(c2)CCC(=O)N3C)c1 | 3.19% |
| CCN1C(=O)CCc2cc(NC(=O)Cc3ccc(Cl)cc3)ccc21 | 8.3% [at 2.6 µM] |
| COc1ccc(CC(=O)Nc2ccc3c(c2)CCC(=O)N3C)cc1Cl | 7.75% [at 10 µM] |
| COCC(=O)Nc1ccc2c(c1)CCC(=O)N2C | 6.56% [at 0.16 µM] |
| CCN1C(=O)CCc2cc(NC(=O)Cc3ccc(OC)cc3)ccc21 | 7.03% [at 2.6 µM] |
| CN1C(=O)CCc2cc(NC(=O)c3cccc(C(F)(F)F)c3)ccc21 | 6.55% [at 0.68 µM] |
| COc1cc(OC)c(NC(=O)Nc2ccc(-c3nc(-c4ccccc4)co3)cc2)cc1Cl | 24.2% |
| CCOC(=O)CSc1nc(NCCc2ccc(OC)c(OC)c2)c2ccccc2n1 | 24.2% [at 0.68 µM] |
| Cc1ccc(-c2nc(CN3CCN(C(=O)Nc4ccccc4C(F)(F)F)CC3)c(C)o2)cc1 | 15.9% [at 0.16 µM] |
| O=C(Nc1ccc(-c2nc(-c3ccccc3)co2)cc1)c1ccc2c(c1)OCO2 | 22.1% [at 0.35 µM] |
| COc1ccc(OC)c(NC(=O)Nc2ccc(-c3nc(-c4ccc(C)cc4C)co3)cc2)c1 | 12.1% [at 0.35 µM] |
| COc1cccc(-c2nc3c(s2)CN(C(=O)Nc2ccc(Br)cc2)CC3)c1 | 6.77% |
| Cc1ccc(-c2nc(Cn3nnc(-c4nc(-c5ccc(OCC(C)C)cc5)no4)c3C)c(C)o2)cc1 | 21.2% [at 0.16 µM] |
| CCOC(=O)C1CCN(S(=O)(=O)c2cc(-c3nc(C(C)(C)C)cs3)cs2)CC1 | 7.71% [at 0.68 µM] |
| CN1C(=O)CCc2cc(NC(=O)c3ccsc3)ccc21 | 74.1% [at 10 µM] |
| CN1C(=O)CCc2cc(NC(=O)c3ccncc3)ccc21 | -16.2% [at 2.6 µM] |
| Cc1ccc(-c2coc(-c3ccc(NC(=O)c4ccc(Br)o4)cc3)n2)cc1 | 38% [at 2.6 µM] |
| O=C(Nc1ccc(-c2nc(-c3ccccc3)co2)cc1)Nc1cccc(F)c1 | 13.5% |
| Cc1nc(-c2ccc(F)cc2)sc1-c1ccc(SCCN2CCCCCC2)nn1 | 9.96% |
| COc1ccc(CC(=O)Nc2ccc(-c3nc(-c4ccc(C)cc4)co3)cc2)cc1 | 16.4% [at 0.35 µM] |
| COc1ccc(-c2ccc(OCCNC(=O)c3sc(-c4ccccc4)nc3C)nn2)cc1 | 13.2% [at 0.16 µM] |
| O[C@H](CNC[C@@H](O)[C@H]1CCc2cc(F)ccc2O1)[C@@H]1CCc2cc(F)ccc2O1 | -7.92% [at 0.3 µM] |
| CNc1ncc(CN(C)C(=O)c2csc(C)n2)cn1 | 20.8% |
| Cc1ccc2c(c1)cc(S(=O)(=O)c1ccccc1)c(=O)n2CC(=O)NCc1ccccc1Cl | 7.82% [at 0.68 µM] |
| O=C(NCCc1csc(-c2ccccc2)n1)[C@H]1CSCN1C(=O)Cc1cccs1 | 12.6% |
| COc1ccc(C)cc1NC(=O)Nc1ccc(-c2nc(-c3ccc(C)cc3C)co2)cc1 | 20.4% |

| Compound | max activity |
| --- | --- |
| COc1ccc(C(=O)Nc2ccc(-c3nc(-c4cc(C)ccc4C)co3)cc2)cc1OC | 9.52% [at 0.35 µM] |
| Cc1ccc(C)c(-c2coc(-c3ccc(NC(=O)c4ccccc4)cc3)n2)c1 | 11.8% [at 2.6 µM] |
| COc1cc(C(=O)Nc2ccc(-c3nc(-c4ccc(C)cc4C)co3)cc2)cc(OC)c1OC | 27.4% [at 5 µM] |
| COc1ccc(C(=O)Nc2ccc(-c3nc(-c4ccc(C)cc4C)co3)cc2)cc1OC | 45% |
| COc1ccccc1NC(=O)Nc1ccc(-c2nc(-c3cc(C)ccc3C)co2)cc1 | 9.93% [at 0.16 µM] |
| Cc1ccc(-c2coc(-c3ccc(NC(=O)Nc4ccc(F)cc4F)cc3)n2)cc1 | 92.1% |
| O=C(Nc1ccc(-c2nc(-c3ccccc3)co2)cc1)Nc1cc(F)ccc1F | 10.9% [at 2.6 µM] |
| COC(=O)c1ccc(NC(=O)Nc2ccc(-c3nc(-c4ccccc4)co3)cc2)cc1 | 75.7% [at 10 µM] |
| Cc1nc(CCNC(=O)C2CCN(C(=O)c3ccc(Br)o3)CC2)cs1 | 9.93% [at 5 µM] |
| COc1cc(C(=O)Nc2ccc(-c3nc(-c4cc(C)ccc4C)co3)cc2)cc(OC)c1OC | -22.7% [at 0.16 µM] |
| Cc1ccc(-c2coc(-c3ccc(NC(=O)c4cccs4)cc3)n2)cc1 | 20.5% [at 0.35 µM] |
| Cc1ccc(C)c(-c2coc(-c3ccc(NC(=O)c4cccs4)cc3)n2)c1 | 62.5% |
| COc1cc(NC(=O)Nc2ccc(-c3nc(-c4ccc(C)cc4)co3)cc2)cc(OC)c1OC | -16.6% [at 0.68 µM] |
| COC[C@H]1CN(C)C[C@]12CCN(C(=O)c1cc3ccccc3s1)C2 | 13.1% |
| COc1ccccc1-c1nc(C)c(-c2ccc(SCC(=O)OCc3ccccc3)nn2)s1 | 8.29% [at 10 µM] |
| Cc1oc(-c2cccc(Cl)c2)nc1CSc1nc2c(c(=O)[nH]1)CN(Cc1ccc(F)cc1)CC2 | 15.7% |
| Cc1cccc(C)c1NC(=O)CN1CCC2(CC1)N=C(c1ccc(F)cc1)C(=O)N2 | 10% [at 1.35 µM] |
| Cc1nc(OCC(=O)Nc2cccc(Cl)c2C)c2ccccc2n1 | 33.5% [at 0.16 µM] |
| COc1ccc(CNC(=O)CC2N=C3c4ccccc4N=C(SCc4ccccc4F)N3C2=O)cc1 (stereo unspecified) | 17.8% [at 10 µM] |
| COc1ccc(CNC(=O)CC2N=C3c4ccccc4N=C(SCc4cccc(F)c4)N3C2=O)cc1 (stereo unspecified) | 12.5% [at 1.35 µM] |
| Cc1ccc(CSC2=Nc3ccccc3C3=NC(CC(=O)NCc4ccc(F)cc4)C(=O)N23)cc1 (stereo unspecified) | 13.6% [at 1.35 µM] |
| COc1ccc(CNC(=O)CC2N=C3c4ccccc4N=C(SCc4ccc(C)cc4C)N3C2=O)cc1 (stereo unspecified) | -42% |
| COc1ccc(CNC(=O)CCC2N=C3c4ccccc4N=C(SCc4ccc(C)cc4)N3C2=O)cc1 (stereo unspecified) | 16.4% [at 1.35 µM] |
| CCCCNC(=O)CC1N=C2c3ccccc3N=C(SCc3ccc(F)cc3)N2C1=O (stereo unspecified) | 8.45% [at 2.6 µM] |
